# Experimental data taken from PubChem BioAssay (NCI).
# This is part of a sample that, as a whole, favours compounds with a hit. Of some 79,000 tested, about 15% had one in any assay. Values without a mark were called inactive. Activity calls are given as the source filed them. Rule as the data show it: active = growth inhibition above about 70%; inactive = the rest.
# Key:
# [1] = NCI Yeast Anticancer Drug Screen. Data for the rad52 strain (AID 147);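 also: 0% = growth of vehicle-treated control cultures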; settings: S. cerevisiae rad52 mutant growth inhibition, stronger effect = higher value
# Outline: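 Compounds are applied to a genetically defined yeast strain lacking normal DNA damage repair, and inhibition of growth is expressed relative to cultures given vehicle only.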
# [2] = NCI Yeast Anticancer Drug Screen. Data for the wt1 strain (AID 149);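 also: 0% = growth of vehicle-treated wt1 cultures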; settings: S. cerevisiae wt1 strain (SPY 50644) growth inhibition, stronger effect = higher value
# Outline: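 Vehicle-normalised growth inhibition; strain wt1; compound exposure.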
# [3] = NCI Yeast Anticancer Drug Screen. Data for the rad50EPP+ strain (AID 151);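 also: 0% = growth of vehicle-treated control cultures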; settings: S. cerevisiae rad50 mutant strain, stronger effect = higher value
# Outline: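 Compounds were applied to the rad50EPP+ yeast strain, which bears a defined DNA repair alteration, and growth inhibition was determined relative to vehicle-treated cultures.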
# [4] = NCI Yeast Anticancer Drug Screen. Data for the mgt1 strain (AID 153); settings: S. cerevisiae mgt1 mutant growth inhibition, stronger effect = higher value
# Outline: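 Strain: mgt1 yeast, one of a set carrying defined DNA damage repair or cell cycle control alterations. Compound-treated growth compared with vehicle.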
# [5] = NCI Yeast Anticancer Drug Screen. Data for the rad50 strain (AID 155);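 also: 0% = growth of vehicle-only cultures of the same strain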; settings: S. cerevisiae rad50 strain growth inhibition, stronger effect = higher value
# Outline: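 A DNA repair-deficient yeast mutant serves as the test organism; compound-induced growth inhibition is calculated against vehicle-treated cells.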
# [6] = NCI Yeast Anticancer Drug Screen. Data for the mec2-1 strain (AID 157); settings: S. cerevisiae mec2-1 strain, stronger effect = higher value
# Outline: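 Strain: mec2-1 (DNA repair/cell cycle alteration). Compound exposure, then growth measured; inhibition expressed relative to vehicle.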
# [7] = NCI Yeast Anticancer Drug Screen. Data for the rad14 strain (AID 159);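 also: 0% = growth of vehicle-treated control cultures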; settings: S. cerevisiae rad14 strain growth inhibition, stronger effect = higher value
# Outline: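 Vehicle-treated cultures served as the baseline for growth inhibition of a DNA repair-mutant yeast strain exposed to each compound.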
# [8] = NCI Yeast Anticancer Drug Screen. Data for the sgs1 mgt1 strain (AID 161);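 also: 0% = growth of cultures given vehicle only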; settings: S. cerevisiae sgs1 mgt1 strain, stronger effect = higher value
# Outline: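 Test agents were incubated with a DNA-repair-mutant yeast strain. Growth was then read and compared against vehicle-treated controls.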
# [9] = NCI Yeast Anticancer Drug Screen. Data for the CLN2oe strain (AID 163);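 also: 0% = growth of vehicle-only control cultures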; settings: S. cerevisiae CLN2oe strain, stronger effect = higher value
# Outline: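 Growth of a genetically modified yeast strain is measured after compound exposure and compared with cultures given vehicle alone.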
# [10] = NCI Yeast Anticancer Drug Screen. Data for the cln2 rad14 strain (AID 165);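 also: 0% = growth equal to vehicle treated cultures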; settings: S. cerevisiae cln2 rad14 strain, stronger effect = higher value
# Outline: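 Compounds are applied to the cln2 rad14 yeast strain, and growth is then compared with that of vehicle-treated cultures to give inhibition.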
# [11] = NCI Yeast Anticancer Drug Screen. Data for the bub3 strain (AID 167); settings: S. cerevisiae bub3 mutant strain, stronger effect = higher value
# Outline: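 Inhibition values come from growth of compound-treated mutant yeast normalised to vehicle-treated controls.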
# [12] = NCI Yeast Anticancer Drug Screen. Data for the wt2 strain (AID 169);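 also: 0% = growth of vehicle-treated yeast cultures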; settings: S. cerevisiae wt2 strain growth inhibition, stronger effect = higher value
# Outline: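 This strain belongs to a panel of yeast strains with defined genetic alterations in DNA damage repair or cell cycle control. Compounds are applied, and growth inhibition is measured against vehicle-treated cultures.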
# [13] = NCI Yeast Anticancer Drug Screen. Data for the mlh1 strain (AID 171);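 also: 0% = growth of vehicle-treated control cultures of the same strain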; settings: S. cerevisiae mlh1 strain growth inhibition, stronger effect = higher value
# Outline: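 Growth of the mutant yeast strain after compound exposure, expressed as inhibition relative to vehicle-only controls.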
# [14] = NCI Yeast Anticancer Drug Screen. Data for the sgs1 strain (AID 173);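 also: 0% = growth of vehicle-only control cultures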; settings: S. cerevisiae sgs1 mutant, stronger effect = higher value
# Outline: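 Growth of a yeast strain bearing a defined genetic alteration is measured after compound treatment. Inhibition is expressed relative to vehicle-only controls.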
# [15] = NCI Yeast Anticancer Drug Screen. Data for the rad18 strain (AID 177); settings: S. cerevisiae rad18 mutant growth inhibition, stronger effect = higher value
# Outline: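 Growth of the mutant yeast strain after compound exposure, normalised to vehicle-only cultures.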
# [16] = at 5.0 µM (retest, dose inferred, filed as 0.5)
# [17] = at 50.0 µM (retest, dose inferred, filed as 5.0)
smiles,measurement,setting,value
CCOC1(c2cccc([N+](=O)[O-])c2)c2ccccc2Oc2ccccc21,growth inhibition,[1]; at 1.2 µM,0%
same,growth inhibition,[1]; at 3.7 µM,2%
same,growth inhibition,[1]; at 11.0 µM,4%
same,growth inhibition,[1]; at 33.0 µM,10%
same,growth inhibition,[1]; at 100.0 µM,19%
same,growth inhibition,[2]; at 1.2 µM,2%
same,growth inhibition,[2]; at 3.7 µM,1%
same,growth inhibition,[2]; at 11.0 µM,4%
same,growth inhibition,[2]; at 33.0 µM,2%
same,growth inhibition,[2]; at 100.0 µM,3%
same,growth inhibition,[3]; at 1.2 µM,3%
same,growth inhibition,[3]; at 3.7 µM,2%
same,growth inhibition,[3]; at 11.0 µM,11%
same,growth inhibition,[3]; at 33.0 µM,24%
same,growth inhibition,[3]; at 100.0 µM,19%
same,growth inhibition,[4]; at 1.2 µM,0%
same,growth inhibition,[4]; at 3.7 µM,-2%
same,growth inhibition,[4]; at 11.0 µM,0%
same,growth inhibition,[4]; at 33.0 µM,15%
same,growth inhibition,[4]; at 100.0 µM,0%
same,growth inhibition,[5]; at 1.2 µM,1%
same,growth inhibition,[5]; at 3.7 µM,0%
same,growth inhibition,[5]; [16],41%
same,growth inhibition,[5]; at 11.0 µM,4%
same,growth inhibition,[5]; at 33.0 µM,7%
same,growth inhibition,[5]; [17],69%
same,growth inhibition,[5]; at 50.0 µM,51.8%
same,growth inhibition,[5]; at 100.0 µM,9%
same,growth inhibition,[6]; at 1.2 µM,-3%
same,growth inhibition,[6]; at 3.7 µM,2%
same,growth inhibition,[6]; [16],3%
same,growth inhibition,[6]; at 11.0 µM,0%
same,growth inhibition,[6]; at 33.0 µM,7%
same,growth inhibition,[6]; [17],23%
same,growth inhibition,[6]; at 50.0 µM,26.4%
same,growth inhibition,[6]; at 100.0 µM,13%
same,growth inhibition,[7]; at 1.2 µM,0%
same,growth inhibition,[7]; at 3.7 µM,2%
same,growth inhibition,[7]; at 11.0 µM,5%
same,growth inhibition,[7]; at 33.0 µM,7%
same,growth inhibition,[7]; at 100.0 µM,10%
same,growth inhibition,[8]; [16],26%
same,growth inhibition,[8]; [17],60%
same,growth inhibition,[8]; at 50.0 µM,57.6%
same,growth inhibition,[9]; at 1.2 µM,-6%
same,growth inhibition,[9]; at 3.7 µM,-1%
same,growth inhibition,[9]; at 11.0 µM,0%
same,growth inhibition,[9]; at 33.0 µM,-1%
same,growth inhibition,[9]; at 100.0 µM,2%
same,growth inhibition,[10]; [16],12%
same,growth inhibition,[10]; [17],30%
same,growth inhibition,[10]; at 50.0 µM,3.8%
same,growth inhibition,[11]; at 1.2 µM,-1%
same,growth inhibition,[11]; at 3.7 µM,-2%
same,growth inhibition,[11]; [16],32%
same,growth inhibition,[11]; at 11.0 µM,3%
same,growth inhibition,[11]; at 33.0 µM,1%
same,growth inhibition,[11]; [17],77% (active)
same,growth inhibition,[11]; at 50.0 µM,51.7%
same,growth inhibition,[11]; at 100.0 µM,1%
same,growth inhibition,[12]; at 1.2 µM,1%
same,growth inhibition,[12]; at 3.7 µM,-1%
same,growth inhibition,[12]; at 11.0 µM,1%
same,growth inhibition,[12]; at 33.0 µM,2%
same,growth inhibition,[12]; at 100.0 µM,4%
same,growth inhibition,[13]; at 1.2 µM,-2%
same,growth inhibition,[13]; at 3.7 µM,-2%
same,growth inhibition,[13]; at 11.0 µM,1%
same,growth inhibition,[13]; at 33.0 µM,3%
same,growth inhibition,[13]; at 100.0 µM,10%
same,growth inhibition,[14]; at 1.2 µM,-1%
same,growth inhibition,[14]; at 3.7 µM,1%
same,growth inhibition,[14]; at 11.0 µM,0%
same,growth inhibition,[14]; at 33.0 µM,6%
same,growth inhibition,[14]; at 100.0 µM,16%
same,growth inhibition,[15]; at 1.2 µM,-1%
same,growth inhibition,[15]; at 3.7 µM,1%
same,growth inhibition,[15]; at 11.0 µM,-12%
same,growth inhibition,[15]; at 33.0 µM,-9%
same,growth inhibition,[15]; at 100.0 µM,12%
Cc1cccc(C(C)(C)C)c1NC(=O)C(C#N)C1=C(Cl)C(=O)c2ccccc2C1=O (stereo not given),growth inhibition,[1]; at 1.2 µM,6%
same,growth inhibition,[1]; at 3.7 µM,36%
same,growth inhibition,[1]; at 11.0 µM,52%
same,growth inhibition,[1]; at 33.0 µM,97% (active)
same,growth inhibition,[1]; at 100.0 µM,98% (active)
same,growth inhibition,[2]; at 1.2 µM,-10%
same,growth inhibition,[2]; at 3.7 µM,10%
same,growth inhibition,[2]; at 11.0 µM,21%
same,growth inhibition,[2]; at 33.0 µM,98% (active)
same,growth inhibition,[2]; at 100.0 µM,98% (active)
same,growth inhibition,[3]; at 1.2 µM,14%
same,growth inhibition,[3]; at 3.7 µM,67%
same,growth inhibition,[3]; at 11.0 µM,99% (active)
same,growth inhibition,[3]; at 33.0 µM,99% (active)
same,growth inhibition,[3]; at 100.0 µM,98% (active)
same,growth inhibition,[4]; at 1.2 µM,19%
same,growth inhibition,[4]; at 3.7 µM,32%
same,growth inhibition,[4]; at 11.0 µM,49%
same,growth inhibition,[4]; at 33.0 µM,98% (active)
same,growth inhibition,[4]; at 100.0 µM,97% (active)
same,growth inhibition,[5]; at 1.2 µM,4%
same,growth inhibition,[5]; at 3.7 µM,24%
same,growth inhibition,[5]; [16],-1%
same,growth inhibition,[5]; at 11.0 µM,70% (active)
same,growth inhibition,[5]; at 33.0 µM,98% (active)
same,growth inhibition,[5]; [17],97% (active)
same,growth inhibition,[5]; at 50.0 µM,91% (active)
same,growth inhibition,[5]; at 100.0 µM,96% (active)
same,growth inhibition,[6]; at 1.2 µM,14%
same,growth inhibition,[6]; at 3.7 µM,46%
